Test results from PubChem BioAssay AID1851 (National Center for Advancing Translational Sciences (NCATS), 2009).
Where “and” joins values, the source holds several entries; their conditions need not be identical. Equal values may be shown once. In all, about 16,000 compounds went through this assay and about 4,000 (25%) were called active. About 26% were inconclusive and are not listed. Calls come from the whole dose curve; as a rule, active = well fitted curve in the direction sought with a large enough effect; inconclusive = small, poorly fitted or top-dose-only effect, or effect the other way; inactive = no such curve, though single readings can be large or run the other way. Only a sample is shown. More than one record can exist for a structure, and the calls need not agree.

Molecular target: Cytochrome P450 2C9 (Homo sapiens) (UniProt P11712)
Assay: Cytochrome panel assay with activity outcomes
Conditions: recombinant CYP, pro-luciferin dealkylation, luminescence, p450-cyp2c9; series mostly up to 57.1 µM; activity, negative = inhibition: at the top concentration
% is set by controls: 0 for no effect and ±100 for the full control effect.

Sequence of Cytochrome P450 2C9 (Homo sapiens) (P11712 whole entry, looked up): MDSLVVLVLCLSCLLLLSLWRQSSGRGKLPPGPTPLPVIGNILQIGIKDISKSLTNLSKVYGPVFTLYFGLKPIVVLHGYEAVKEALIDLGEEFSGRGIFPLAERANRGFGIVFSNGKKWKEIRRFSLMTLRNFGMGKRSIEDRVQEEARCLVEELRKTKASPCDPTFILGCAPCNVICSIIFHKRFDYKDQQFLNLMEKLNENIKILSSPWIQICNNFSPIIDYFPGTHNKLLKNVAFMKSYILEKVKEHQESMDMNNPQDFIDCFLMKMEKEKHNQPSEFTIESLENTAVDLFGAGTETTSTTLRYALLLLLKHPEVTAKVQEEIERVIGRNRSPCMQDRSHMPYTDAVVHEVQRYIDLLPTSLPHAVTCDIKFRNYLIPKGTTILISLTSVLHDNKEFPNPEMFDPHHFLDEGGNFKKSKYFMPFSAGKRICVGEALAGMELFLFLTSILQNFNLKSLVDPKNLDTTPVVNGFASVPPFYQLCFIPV

| Structure (SMILES) | activity, negative = inhibition | AC50 |
| --- | --- | --- |
| CC(NC(=O)C1(C)CC1(Br)Br)C(C)(C)C (stereo unspecified) | – | 31.6 µM (active) |
| CCCS(=O)(=O)N1CCN(CC2CC=CCC2)CC1 (stereo unspecified) | -43.6% (inactive) | – |
| Cc1noc2ncnc(Oc3ccc4ccccc4c3)c12 | – | 25.1 µM (active) |
| O=C(O)Cc1ccc(O)c(O)c1 | -21.4% (inactive) | – |
| Cn1c(=O)[nH]c(=O)c2c1nc(CN1CCOCC1)n2Cc1ccccc1 | 9.04% (inactive) | – |
| Cc1cc2c(nc1C)CCCN2C[C@H](O)CN1CCCc2nc(-c3ccc(Br)cc3)ccc21 | – | 2.51 µM (active) |
| CN(C)C(=O)c1ccc(-c2nccc(N(C)Cc3ccco3)n2)cc1 | 0.769% [at 2.29 µM] (inactive) | – |
| Cc1cc(C)c(NC(=O)CSc2nnc(Cc3cccn3C)n2-c2ccc(F)cc2)c(C)c1 | – | 10 µM (active) |
| O=C(Nc1cc(C(=O)Nc2ccc(S(=O)(=O)O)cc2S(=O)(=O)O)cc(C(=O)Nc2ccc(S(=O)(=O)O)cc2S(=O)(=O)O)c1)Nc1cc(C(=O)Nc2ccc(S(=O)(=O)O)cc2S(=O)(=O)O)cc(C(=O)Nc2ccc(S(=O)(=O)O)cc2S(=O)(=O)O)c1 | – | inactive and 7.94 µM (active) |
| CCOc1ccc(N(C(C)C(=O)NC(C)CC)S(C)(=O)=O)cc1 (stereo unspecified) | – | 5.62 µM (active) |
| COCCCNC(=O)C1CC(=O)N(CCc2ccc(OC)c(OC)c2)C1 (stereo unspecified) | -2.84% (inactive) | – |
| COc1cccc(OC)c1C(=O)NC(=S)N1CCN(c2ccc(C(F)(F)F)cc2[N+](=O)[O-])CC1 | – | 0.355 µM (active) |
| C[N+](C)(C)c1cc2c(nn1)Nc1ccccc1S2 | -3.44% [at 11.4 µM] (inactive) | – |
| O=C1C2[C@@H](c3ccccc3)N[C@@H](c3ccccc3)C1[C@H](c1ccccc1)N[C@H]2c1ccccc1 | -3.9% [at 11.4 µM] (inactive) | – |
| Cc1ccc(NC(=O)c2cc(Cl)nc3ccccc23)cc1 | 6.1% (inactive) | – |
| CC(C)=CCC/C(C)=C/CO/N=C1/C[C@@H](O)[C@@H](O)[C@@H]2[C@@H]3C(=O)N(C[C@@H]4CCCO4)C(=O)[C@H]3CC[C@@H]12 | 9.34% [at 11.4 µM] (inactive) | – |
| COc1ccc(C(=O)n2c(SC)nc3cc4c(cc32)OCCO4)cc1 | – | 1.41 µM (active) |
| CNC(C)c1cc(OC)ccc1OC (stereo unspecified) | -8.77% (inactive) | – |
| Cn1cc(-c2nc3cnc(N4CCOCC4)nc3n(C3CC3)c2=O)c2ccccc21 | -6.78% (inactive) | – |
| CC(C)OC(=O)C1=C2SCC(=O)N2C(N)=C(C#N)C1 | – | 8.91 µM (active) |
| OCCN(Cc1ccccc1)Cc1cccc(Cl)c1Cl | – | 3.98 µM (active) |
| Cn1cccc1C(=O)N1CCC2(CC1)CN(Cc1ccc(C#N)cc1)C2 | 17.7% (inactive) | – |

| Structure (SMILES) | activity, negative = inhibition | AC50 |
| --- | --- | --- |
| O=C(Nc1nnc(SCc2ccc(Cl)cc2)s1)c1ccco1 | – | 0.562 µM (active) |
| FC(F)(F)c1ccccc1-c1cncnc1NCc1cccs1 | -5.24% [at 2.29 µM] (inactive) | – |
| Cc1cc(C)nc(NC(=O)CCCC(=O)O)c1 | -9.57% (inactive) | – |
| Cc1cccc(-c2n[nH]c([N+](=O)[O-])n2)c1 | – | 20 µM (active) |
| COc1cccc(Nc2nc(-c3ccc(O)cc3)cs2)c1 | – | 3.98 µM (active) |
| OCCNc1nc(NCCC2=CCCCC2)nc(N2CCOCC2)n1 | – | 14.1 µM (active) |
| CC(C)(C)c1ccc(CN(Cc2ccco2)Cc2nnnn2C2CCCC2)cc1 | – | 3.55 µM (active) |
| COc1ccccc1N1CCN(CCN2C(=O)c3ccccc3C(C)(C)C2=O)CC1 | – | inactive |
| O=C(O)CSc1nc2ccccc2[nH]1 | -8.67% [at 11.4 µM] (inactive) | – |
| CC(C)(C)NS(=O)(=O)c1ccc(NC(=O)c2cc(-c3ccccc3)nc3ccccc23)cc1 | – | 6.31 µM (active) |
| COc1ncc2nc(-c3cccs3)c(=O)n(Cc3ccc(F)cc3)c2n1 | -20.3% (inactive) | – |
| CN(C(=O)CCCOc1ccc2[nH]c(=O)ccc2c1)C1CCCCC1 | 25.2% (inactive) | – |
| CN1CCc2cc(Cl)c(O)cc2[C@@H](c2ccccc2)C1 | 18.4% (inactive) | – |
| N/N=C1/CC(=O)NC(=O)N1 | 28.1% [at 11.4 µM] (inactive) | – |
| CN(C)c1ccc(-c2ccc3ncnc(N(C)C)c3c2)cc1 | -17.4% [at 2.29 µM] (inactive) | – |
| COc1n[nH]c2nncnc12 | 1.34% (inactive) | – |
| O=C1CC(N2CCN(C(c3ccccc3)c3ccccc3)CC2)C(=O)N1Cc1ccc(N2CCCC2=O)cc1 (stereo unspecified) | – | 7.08 µM (active) |
| O=C(CC(=O)NN=C1CCCC1)NCCc1ccccc1 | -21.1% (inactive) | – |
| c1cncc(-c2ccc3ncnc(NC4CCNCC4)c3c2)c1 | 12.8% [at 2.29 µM] (inactive) | – |
| CC(=O)NCCNc1ccnc(-c2ccccc2C)n1 | 7.25% [at 2.29 µM] (inactive) | – |
| Cc1noc(C)c1-c1nc(N2CCOCC2)c2ccccc2n1 | 4.41% [at 2.29 µM] (inactive) | – |
| Oc1ccc(C2Nc3cccc4cccc(c34)N2)c(O)c1 | – | 14.1 µM (active) |

| Structure (SMILES) | activity, negative = inhibition | AC50 |
| --- | --- | --- |
| CN1CCN(c2ncc3nc(-c4cn(C)c5ccccc45)c(=O)n(-c4ccccc4)c3n2)CC1 | -8.3% (inactive) | – |
| COC(=O)[C@@]1(Cc2ccc(OC)cc2)[C@H]2c3cc(C(=O)N(C)C)[nH]c3C[C@H]2CN1C(=O)c1ccccc1 | – | 3.98 µM (active) |
| COc1cccc([C@@H]2Oc3ccc(OC)cc3C(=O)[C@H]2O)c1 | -9.12% [at 11.4 µM] (inactive) | – |
| COc1cccc([C@H]2Oc3ccc(OC)cc3/C(=N\O[C@@H]3O[C@H](COC(C)=O)[C@H](OC(C)=O)[C@H](OC(C)=O)[C@H]3OC(C)=O)[C@@H]2O)c1 | -12.6% [at 11.4 µM] (inactive) | – |
| C[C@H](Oc1ccccc1)C(=O)N[C@@H]1C(=O)N2[C@@H]1SC(C)(C)[C@@H]2C(=O)O | -13.8% [at 25.6 µM] (inactive) | – |
| Cc1nn(C)c(C(=O)NNC(=S)Nc2ccc(Cl)cc2)c1[N+](=O)[O-] | – | 6.31 µM (active) |
| C/C(CCN1CCc2nc(-c3ccccc3)c(-c3ccccc3)cc2C1)=N\O[C@@H](C)CN1CCCc2nc(C)c(C)cc21 | -19.9% [at 11.4 µM] (inactive) | – |
| NC(=O)c1ccc(-c2nc(-c3ccc4c(c3)OCO4)c(-c3ccccn3)[nH]2)cc1 | -18.5% (inactive) | – |
| O=C(CNC(=O)c1ccco1)OCc1c(F)cccc1Cl | – | inactive |
| CC(=O)C1=NOC(CNC(=O)c2c(-c3ccccc3Cl)noc2C)C1 (stereo unspecified) | -24.8% (inactive) | – |
| COc1ccc(-c2cc(C3CCN(c4ccc(C(C)=O)cc4[N+](=O)[O-])CC3)[nH]n2)cc1 | – | 7.94 µM (active) |
| Cn1sc(NC(=O)c2ccccc2)nc1=O | – | 14.1 µM (active) |
| CCCCCOc1ccc(OC(=O)c2ccncc2)cc1 | – | 2.82 µM (active) |
| O=C(CSc1c[nH]c2ccccc12)N1CCOCC1 | 14.4% (inactive) | – |
| CC(C)(C)c1cc2c(O)c(c1)Cc1cc(C(C)(C)C)cc(c1O)Cc1cc(C(C)(C)C)cc(c1O)Cc1cc(C(C)(C)C)cc(c1O)Cc1cc(C(C)(C)C)cc(c1O)Cc1cc(C(C)(C)C)cc(c1O)Cc1cc(C(C)(C)C)cc(c1O)Cc1cc(C(C)(C)C)cc(c1O)C2 | -3.37% [at 11.4 µM] (inactive) | – |
| CCCCNC(=O)NS(=O)(=O)c1ccc(C(=O)OC(C)C)o1 | – | 2.82 µM (active) |
| Cc1cccc(C)c1OCC(O)CNC(C)(C)C (stereo unspecified) | -10.3% (inactive) | – |
| O=S(=O)(c1ccccc1)N1CCC2(CC1)CN(Cc1nccs1)C2 | 16% (inactive) | – |
| O=C(c1nn(Cc2ccccc2)c(=O)c2ccccc12)N1CCN(C/C=C/c2ccccc2)CC1 | – | 3.98 µM (active) |
| O=C(c1cc(C(F)(F)F)cc(C(F)(F)F)c1)N1CCC[C@@]2(CCN(Cc3nccs3)C2)C1 | -1.58% (inactive) | – |
| O=c1c2ccccc2ncn1CCCSc1ccccc1 | – | 14.1 µM (active) |
| N#C/C(=C\c1cccs1)C(=O)NCC1CCCO1 (stereo unspecified) | -24.7% (inactive) | – |
